Data published in the supplement of paper PMC8728848.
Many of the other results were omitted from the sample, so the strongest signals are more common in it than they were.

Assays:
Assay in all cases: glycan array binding signal (z-score within array); higher = stronger binding
Conditions in all cases: glycan notation: IUPAC condensed, linker removed
[1] = target: Fuc(a1-2)Gal(b1-3)GalNAc(b1-3)Gal(a1-4)Gal(b1-4)Glc
Procedure, shortened: (§1)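 From the Consortium for Functional Glycomics database, 3228 arrays were curated, keeping only those whose protein sequence was available. Binding is given as a within-array Z-score averaged across arrays sharing a protein sequence and across linkers. Negative Z-scores can be read as non-binding.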

[2] = target: Fuc(a1-2)Gal(b1-4)GlcNAc(b1-2)[Fuc(a1-2)Gal(b1-4)GlcNAc(b1-4)]Man(a1-3)[Fuc(a1-2)Gal(b1-4)GlcNAc(b1-2)Man(a1-6)]Man(b1-4)GlcNAc(b1-4)GlcNAc
Procedure, shortened: as §1

[3] = target: Fuc(a1-2)Gal(b1-4)[Fuc(a1-3)]GlcNAc
Procedure, shortened: as §1

[4] = target: Fuc(a1-2)Gal(b1-4)[Fuc(a1-3)]GlcNAc(b1-2)Man(a1-3)[Fuc(a1-2)Gal(b1-4)[Fuc(a1-3)]GlcNAc(b1-2)Man(a1-6)]Man(b1-4)GlcNAc(b1-4)[Fuc(a1-6)]GlcNAc
Procedure, shortened: as §1

[5] = target: Fuc(a1-2)[Gal(a1-3)]Gal(b1-3)GalNAc(b1-3)Gal(a1-4)Gal(b1-4)Glc
Procedure, shortened: as §1

[6] = target: Fuc(a1-2)[Gal(a1-3)]Gal(b1-4)GlcNAc
Procedure, shortened: as §1

[7] = target: Fuc(a1-2)[GalNAc(a1-3)]Gal(b1-4)GlcNAc(b1-3)GalNAc
Procedure, shortened: as §1

[8] = target: Fuc(a1-2)[GalNAc(a1-3)]Gal(b1-4)GlcNAc(b1-6)GalNAc
Procedure, shortened: as §1

[9] = target: Fuc(a1-3)[Gal(b1-4)]GlcNAc(b1-2)Man(a1-3)[Fuc(a1-3)[Gal(b1-4)]GlcNAc(b1-2)Man(a1-6)]Man(b1-4)GlcNAc(b1-4)GlcNAc
Procedure, shortened: as §1

[10] = target: Fuc(a1-3)[Gal(b1-4)]GlcNAc(b1-3)GalNAc
Procedure, shortened: as §1

[11] = target: Gal(a1-3)Gal(b1-3)[Fuc(a1-4)]GlcNAc(b1-2)Man(a1-3)[Gal(a1-3)Gal(b1-3)[Fuc(a1-4)]GlcNAc(b1-2)Man(a1-6)]Man(b1-4)GlcNAc(b1-4)GlcNAc
Procedure, shortened: as §1

[12] = target: Gal(a1-3)Gal(b1-4)GlcNAc(b1-2)Man(a1-3)[Gal(a1-3)Gal(b1-4)GlcNAc(b1-2)Man(a1-6)]Man(b1-4)GlcNAc(b1-4)GlcNAc
Procedure, shortened: as §1

[13] = target: Gal(a1-3)Gal(b1-4)[Fuc(a1-3)]GlcNAc(b1-2)Man(a1-3)[Gal(a1-3)Gal(b1-4)[Fuc(a1-3)]GlcNAc(b1-2)Man(a1-6)]Man(b1-4)GlcNAc(b1-4)GlcNAc
Procedure, shortened: as §1

[14] = target: Gal(a1-4)Gal(b1-3)GlcNAc(b1-2)Man(a1-3)[Gal(a1-4)Gal(b1-3)GlcNAc(b1-2)Man(a1-6)]Man(b1-4)GlcNAc(b1-4)GlcNAc
Procedure, shortened: as §1

[15] = target: Gal(b1-3)GlcNAc(b1-2)Man(a1-3)[Gal(b1-3)GlcNAc(b1-2)Man(a1-6)]Man(b1-4)GlcNAc(b1-4)GlcNAc
Procedure, shortened: as §1

[16] = target: Gal(b1-3)GlcNAc(b1-3)Gal(b1-4)GlcNAc
Procedure, shortened: as §1

[17] = target: Gal(b1-3)[Neu5Ac(a2-6)]GlcNAc(b1-4)Gal(b1-4)Glc
Procedure, shortened: as §1

[18] = target: Gal(b1-4)GlcNAc(b1-3)Gal(b1-4)GlcNAc(b1-2)[Gal(b1-4)GlcNAc(b1-3)Gal(b1-4)GlcNAc(b1-6)]Man(a1-6)[Gal(b1-4)GlcNAc(b1-3)Gal(b1-4)GlcNAc(b1-2)Man(a1-3)]Man(b1-4)GlcNAc(b1-4)[Fuc(a1-6)]GlcNAc
Procedure, shortened: as §1

[19] = target: Gal(b1-4)GlcNAc(b1-3)Gal(b1-4)GlcNAc(b1-3)Gal(b1-4)GlcNAc(b1-2)Man(a1-3)[Gal(b1-4)GlcNAc(b1-3)Gal(b1-4)GlcNAc(b1-3)Gal(b1-4)GlcNAc(b1-2)Man(a1-6)]Man(b1-4)GlcNAc(b1-4)GlcNAc
Procedure, shortened: as §1

[20] = target: Gal(b1-4)GlcNAc(b1-3)Gal(b1-4)GlcNAc(b1-3)Gal(b1-4)GlcNAc(b1-2)[Gal(b1-4)GlcNAc(b1-3)Gal(b1-4)GlcNAc(b1-3)Gal(b1-4)GlcNAc(b1-6)]Man(a1-6)[Gal(b1-4)GlcNAc(b1-3)Gal(b1-4)GlcNAc(b1-3)Gal(b1-4)GlcNAc(b1-2)Man(a1-3)]Man(b1-4)GlcNAc(b1-4)[Fuc(a1-6)]GlcNAc
Procedure, shortened: as §1

[21] = target: Gal(b1-4)GlcNAc(b1-3)Gal(b1-4)GlcNAc(b1-3)Gal(b1-4)GlcNAc(b1-3)Gal(b1-4)GlcNAc(b1-2)Man(a1-3)[Gal(b1-4)GlcNAc(b1-3)Gal(b1-4)GlcNAc(b1-3)Gal(b1-4)GlcNAc(b1-3)Gal(b1-4)GlcNAc(b1-2)Man(a1-6)]Man(b1-4)GlcNAc(b1-4)[Fuc(a1-6)]GlcNAc
Procedure, shortened: as §1

[22] = target: Gal(b1-4)GlcNAc(b1-3)Gal(b1-4)GlcNAc(b1-3)[Gal(b1-4)GlcNAc(b1-3)Gal(b1-4)GlcNAc(b1-6)]GalNAc
Procedure, shortened: as §1

[23] = target: Gal(b1-4)GlcNAc(b1-6)[Gal(b1-4)GlcNAc(b1-3)]GalNAc
Procedure, shortened: as §1

[24] = target: Gal6S(b1-4)GlcNAc6S
Procedure, shortened: as §1

[25] = target: GalNAc(b1-3)GlcNAc
Procedure, shortened: as §1

[26] = target: GalNAc(b1-4)GlcNAc(b1-2)Man(a1-3)[GalNAc(b1-4)GlcNAc(b1-2)Man(a1-6)]Man(b1-4)GlcNAc(b1-4)GlcNAc
Procedure, shortened: as §1

[27] = target: Glc(b1-4)Glc
Procedure, shortened: as §1

[28] = target: GlcA(b1-3)Gal
Procedure, shortened: as §1

[29] = target: GlcA3S(b1-3)Gal(b1-4)GlcNAc(b1-2)Man
Procedure, shortened: as §1

[30] = target: GlcNAc(a1-4)Gal(b1-4)GalNAc
Procedure, shortened: as §1

B1: PX14343E-bfa-545-24-545 (Bacteroides fragilis) (protein)
chain: LDRYPQEELSDGSFWKTPDDANKVVSDLYGYLSTWDQDNDINSDNATMGIKWAAGNVSKGIYDPADQGWSGDYANVRQCNLILSKIDEIPDYPEADKTKALGQVYFFRAYIYFNLIRSFGDVPYIDKPLDLKDMEGITRMPRAEVYEKIMADFDKAIAALPTEWGASDYGRVTKGAAMAMKARAALYYGNWDTAATEAKNVMDLGLYELYDKDNTGKYAELFWEKADGCDEFILVTQFNYPDKTHYLMGWECFPTKGWGGMNPTQSLVDAFEDSEGAPISKSKIYDPTDPFKNRDPRLEVDILHDGEEMYGVTIKVAPLASSGSTGINQHNDATETGYYGQKWLDPSLDPLSDGWNMGKDWVHIRYAEVLLTYAEAKNELQGLDPEAFDAVNQVRRRVGMPELQNTDPSKPTYCATQDDLRQRIRNEWRVEFCLEGGKRMWDIRRWGIAKDVLNAPFEGLKYKIVDNPNDPDKKVDGGKMCILYQGDPIILSGSRYSDNNYLFPVPQSEIDLNPALTQNPGY
- glycan array binding signal (z-score) [1]: -0.281
- glycan array binding signal (z-score) [2]: -0.211
- glycan array binding signal (z-score) [3]: -0.665
- glycan array binding signal (z-score) [4]: 0.859
- glycan array binding signal (z-score) [5]: -0.61
- glycan array binding signal (z-score) [6]: -0.855
- glycan array binding signal (z-score) [7]: -0.508
- glycan array binding signal (z-score) [8]: 0.103
- glycan array binding signal (z-score) [9]: 4.63
- glycan array binding signal (z-score) [10]: 1.3
- glycan array binding signal (z-score) [11]: 2.95
- glycan array binding signal (z-score) [12]: 4.55
- glycan array binding signal (z-score) [13]: 3.48
- glycan array binding signal (z-score) [14]: 2.18
- glycan array binding signal (z-score) [15]: 0.652
- glycan array binding signal (z-score) [16]: -0.675
- glycan array binding signal (z-score) [17]: -0.838
- glycan array binding signal (z-score) [18]: 1.62
- glycan array binding signal (z-score) [19]: 3.79
- glycan array binding signal (z-score) [20]: 4.56
- glycan array binding signal (z-score) [21]: 2.87
- glycan array binding signal (z-score) [22]: 2.88
- glycan array binding signal (z-score) [23]: -0.034
- glycan array binding signal (z-score) [24]: -0.429
- glycan array binding signal (z-score) [25]: 0.169
- glycan array binding signal (z-score) [26]: 1.25
- glycan array binding signal (z-score) [27]: 0.195
- glycan array binding signal (z-score) [28]: -0.027
- glycan array binding signal (z-score) [29]: -0.441
- glycan array binding signal (z-score) [30]: 0.655
